Experimental data as given in PubChem BioAssay (NCATS).
The list shows a part of the results. Entries that show only a call come without a potency. Results filed as inconclusive are left out. Calls of active or inactive are those of the source. Calls come from the whole dose curve; as a rule, active = well fitted cell-killing curve with a large enough effect; inconclusive = small, poorly fitted or top-dose-only effect, or effect the other way, or another doubt; inactive = no such curve, though single readings can be large or run the other way.

Assay: qHTS screen for small molecules that inhibit ELG1-dependent DNA repair: Hit Confirmation with 5FU Viability (AID 624250)
Conditions: cell viability with 5-FU; series mostly up to 46.1 µM
Description: Cancer cells divide rapidly compared to normal cells in the body. During cell division, cancer cells need to duplicate their genome by DNA replication. The failure of genome duplication leads to cancer cells' death. Therefore, inhibitors of DNA replication could specifically kill cancer cells. Based on this concept, many chemotherapeutic agents were developed and have been used to treat cancer patients. However, there are a limited number of agents available in the clinical setting, and some of those that do exist have low efficacy and severe side effects. Therefore, if we can find the compounds that effectively block DNA replication either by directly damaging DNA or by inhibiting other cellular mechanisms, the options for cancer treatment will be broadened. With this in mind, we developed a quantitative high-throughput ELG1-luciferase reporter gene assay. Small molecules that specifically block ELG1 function in response to DNA damage can be identified by monitoring the suppression of luciferase activity. Since ELG1 defines a pathway for repairing DNA damage, agents blocking ELG1 function can be used to sensitize cancer cells to chemotherapeutic agents whose mechanism of action involves the induction of DNA damage.
NIH Molecular Libraries Probe Production Network [MLPCN]
NIH Chemical Genomics Center [NCGC]
Assay Provider: Kyungjae Myung, NHGRI, NIH
ELG1-luc HEK293T cells will be seeded in 1536-well plates at a density of 2,000 cells/well. Approximately 5 hours after plating, compounds will be added to the plate by pin tool transfer and 5-fluorouridine will be added by FRD dispenser (final concentration of 5-fluorouridine =10 µM). 16 hours following the addition of the compounds, cell viability will be measured using Cell Titer Glo.
Potency is the fitted concentration of half-maximal effect.

Compound | Potency
Clc1ccc2nc(-c3ccccc3)nc(C(Cl)Cl)c2c1 | inactive
CC(=O)c1c(C)n(-c2ccc(C)cc2)c2ccc(O)cc12 | inactive
NC(=O)c1sc2nc3c(c(-c4ccccc4)c2c1N)CCC3 | inactive
COc1ccc(S(=O)(=O)Nc2ccc3oc(C)c(C(C)=O)c3c2)cc1 | inactive
C[C@@H]1C[C@H]2CC[C@H](O2)[C@H](C)C(=O)O[C@@H](C)C[C@@H]2CC[C@@H](O2)[C@@H](C)C(=O)O[C@H](C)C[C@H]2CC[C@H](O2)[C@H](C)C(=O)O[C@@H](C)C[C@@H]2CC[C@@H](O2)[C@@H](C)C(=O)O1 | inactive
COc1ccc(CNc2ncnc3ccccc23)cc1 | inactive
CCc1ccc(N(CC)c2ncnc3nc[nH]c23)cc1 | inactive
Cc1nnc(N/N=C/c2ccccn2)[nH]c1=O | inactive
COc1ccccc1C(=O)Nc1ccc(C)c(S(=O)(=O)N2CCCCC2)c1 | inactive
COc1cc(N)c(Cl)cc1C(=O)OCC(=O)c1ccc2c(c1)NC(=O)CO2 | inactive
COc1ccc(Nc2cc(=O)oc3ccccc23)cc1 | inactive
OCCCNc1nccc(-c2cc(Nc3cccc(Cl)c3)ncn2)n1 | inactive
O=C(C1CCCN(S(=O)(=O)c2ccccc2)C1)N1CCN(c2ccc(F)cc2)CC1 (stereo unspecified) | inactive
COc1ccc(NS(=O)(=O)c2ccc(Oc3c(C#N)cccc3C#N)cc2)cc1 | inactive
CC(C)(CNC(=O)c1ccc(Cl)c(S(=O)(=O)N2CCc3ccccc3C2)c1)N1CCOCC1 | inactive
CC(=O)[O][Sn]([c]1ccccc1)([c]1ccccc1)[c]1ccccc1 | 2810 nM (active)
